RGS12 GoLoco inh: RGS12 GoLoco-Gai1 interaction inhibition. P63096. Gai1:RGS12 GoLoco peptide FP, rhodamine, 10 min. Potency, µM (doses to about 61.6 µM), for the others: top-dose activity, negative = inhibition, most hits filed as inhibitors. actives 0.44% (n = 230,000); active = well fitted inhibition curve with a large enough effect, not every such curve was filed as active; inactive = no such curve, though single readings can be large or run the other way; note: nearly all actives have a fitted effect of over 30% in size
TRb-SRC2 inh: disrupts binding of human TR beta to SRC2; P10828; TRbeta-SRC2 peptide binding, fluorescence polarization; receptor liganded with 1 µM T3; Potency, µM (titrated, usually from 106 µM), without a hit: at the top dose activity change, negative = inhibition, hits mostly inhibitors; actives 0.065% (n = 280,000); AID 1469;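 note: plate controls were bound peptide for no effect and peptide without receptor for full effect; nearly all actives have a fitted effect of over 50% in size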
Target sequence (P10828 whole entry, looked up): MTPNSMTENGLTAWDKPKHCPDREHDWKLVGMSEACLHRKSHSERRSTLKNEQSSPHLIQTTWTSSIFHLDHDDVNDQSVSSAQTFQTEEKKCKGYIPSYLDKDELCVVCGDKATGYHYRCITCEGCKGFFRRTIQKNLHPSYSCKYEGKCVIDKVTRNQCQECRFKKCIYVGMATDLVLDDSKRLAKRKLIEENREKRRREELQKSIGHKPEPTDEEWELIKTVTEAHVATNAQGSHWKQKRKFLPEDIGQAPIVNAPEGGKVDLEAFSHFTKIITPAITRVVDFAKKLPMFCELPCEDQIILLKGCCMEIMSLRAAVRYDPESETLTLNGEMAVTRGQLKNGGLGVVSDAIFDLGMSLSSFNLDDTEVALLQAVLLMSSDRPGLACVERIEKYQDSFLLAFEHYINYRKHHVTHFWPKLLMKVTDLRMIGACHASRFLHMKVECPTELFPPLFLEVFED
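Quantitative HTS by FP: 0.6 uM TRb LBD, 20 nM labeled SRC2 20-mer, 1 uM T3, 5% DMSO; 5 hr ambient incubation; % activity per concentration and potencies from concentration series.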
Tau fibril FP: inhibitors of human tau fibril formation; P10636; K18 P301L tau heparin fibrillization, Alexa594 FP, 6 h; Potency, µM (highest dose often 57.7 µM), without a hit: top-dose activity, negative = inhibition, actives largely listed as inhibitors; actives 0.39% (n = 280,000); AID 1468; note: nearly all actives have a fitted effect of over 55% in size
Target sequence (P10636 561-689 P618L limits assumed): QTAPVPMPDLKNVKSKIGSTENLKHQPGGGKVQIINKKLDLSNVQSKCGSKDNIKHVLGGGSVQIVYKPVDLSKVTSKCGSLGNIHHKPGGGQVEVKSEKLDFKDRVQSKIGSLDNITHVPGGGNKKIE
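Compound effects on tau fibrillization are measured by Alexa 594 fluorescence polarization (ex 555, em 632 nm). K18 P301L tau is used at 15 uM with 0.24 uM labeled tracer, and 20 uM heparin induces aggregation over 6 hr at 37 C.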
TR SRC2 fluor cs: Texas Red fluorescence interference in TRb-SRC2 counter-screen; TRb/SRC2 Texas Red total fluorescence interference; Potency, µM (doses to about 106 µM), for inactives: top-dose fluorescence change, negative = quenching; actives 0.29% (n = 280,000); active = well fitted curve in either direction with a large enough effect; inconclusive = small, poorly fitted or top-dose-only effect
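Human TRb ligand-binding domain at 0.6 uM with 20 nM Texas Red SRC2 peptide in Tris buffer containing 1 uM T3 and 5% DMSO, incubated with compound 5 h at ambient temperature. Total fluorescence (555/632 nm) calculated as parallel + 2 × perpendicular.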
Tau fluor cs: counter-screen for tau fibril formation inhibitors. tau K18 P301L Alexa594 fluorescence, heparin fibrillization. Potency, µM (highest dose often 57.7 µM), inactives show top-dose activity change, negative = decrease. actives 0.93% (n = 280,000). AID 1463; note: nearly all actives have a fitted effect of over 55% in size
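Human tau K18 P301L (15 uM unlabeled, 0.24 uM Alexa 594-labeled) in 100 mM sodium acetate pH 7 with 20 uM heparin, 6 hr at 37 C. ThT 30 uM added, 1 hr ambient; Alexa 594 FP and total fluorescence read at 555/632 nm.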
Tau fibril ThT: inhibitors of human tau fibril formation, thioflavin T binding; P10636; recombinant tau K18 P301L (four-repeat tau fragment), heparin-induced fibrillization, ThT fluorescence; Potency, µM (doses to about 57.4 µM), without a hit: at the highest dose activity, negative = inhibition, actives largely listed as inhibitors; actives 2.1% (n = 270,000); note: nearly all actives have a fitted effect of over 55% in size
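In this qHTS, human K18 P301L tau is incubated with compound and heparin for 6 hr at 37 C, and Thioflavin T fluorescence then reports fibril load.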
Starred values were filed as active, the others as inactive; ? = inconclusive; · = no result shown; ! = not active in a repeat; [ ] = another dose, or the depositor's remark. Sampled rows, rich in hits. Any-hit rate of the full collection: about 3.2%. Unless noted, calls come from the whole dose curve; as a rule, active = well fitted curve in the direction sought with a large enough effect; inconclusive = small, poorly fitted or top-dose-only effect, or another doubt; inactive = no such curve, though single readings can be large; an effect the other way counts as inactive or inconclusive. Unless noted, % is set by controls: 0 for no effect and ±100 for the full control effect; potency is the fitted concentration of half-maximal effect.

SMILES | RGS12 GoLoco inh | TRb-SRC2 inh | Tau fibril FP | TR SRC2 fluor cs | Tau fluor cs | Tau fibril ThT
CC(=O)OCCCNc1cc(Sc2ccc(Cl)cc2)c2nonc2c1[N+](=O)[O-] | 0% | -1% | ? | 7% | ? | 8.9µM*
Nc1cc(Cl)nc(C(=O)O)c1Cl | · | -4%[201 µM] | · | -2%[201 µM] | · | ·
COC(=O)c1c(Cl)c2n3ccccc3c(C)c(-c3ccccc3)c-2c1C(=O)OC | 14µM* | -9% | ? | 9% | ? | 7.9µM*
O=C(O)/C=C/c1cn(-c2ccccc2)nc1-c1cccc([N+](=O)[O-])c1 | 8% | 6% | 5% | -4% | -16% | ?
Cc1ccc(/C=c2\sc3nc(-c4ccccc4Br)nn3c2=O)o1 | 90% | 2% | ? | -13% | -28% | 28µM*
COc1ccc(-n2nc([N+](=O)[O-])c(=NCCC3=CCCCC3)n2O)cc1 | 11% | 0% | 15% | -1% | ? | 7.9µM*
Cc1cccc(CSc2nc3c(cc2C#N)CCC3)c1 | 11% | 3% | -3% | 3% | -5% | 0%
COc1ccc2c(c1)O[C@@H](c1ccc3c(c1)OCO3)[C@H](OC(=O)NCc1ccc3c(c1)OCO3)C2=O | 6% | 4% | -6% | -1% | -21% | -15%
Cc1c(Cl)cccc1Nc1ccccc1C(=O)O | 28µM*! | 5% | 7% | -1% | ? | ?
NS(=O)(=O)c1ccc(Nc2ccc([N+](=O)[O-])c3nonc23)cc1 | 111% | 4% | -11% | -2% | -22% | 16µM*
COc1ccccc1NS(=O)(=O)c1cc([N+](=O)[O-])ccc1N/N=C/c1sc(N2CCOCC2)nc1-c1ccccc1 | 173% | 14% | 17% | 0% | ? | ?
Cc1[nH]c2ccccc2c1CCNC(=O)c1ccc2c(c1[N+](=O)[O-])C(=O)c1ccccc1C2=O | -1% | 3% | 1% | -7% | 8.9µM*[quencher] | ?
CC(=O)OCC1OC(C#CC(C)(C)C)C=CC1OC(C)=O (stereo unspecified) | · | -1%[11.2 µM] | ? | -4%[11.2 µM] | -13%[11.6 µM] | ?
CCN1C=C(Cc2ccccc2C)C2=C(C1)C(c1ccccc1C)C(C#N)=C(N)O2 (stereo unspecified) | 150% | ? | -9% | 45µM*[fluorescent] | -13% | ?
ICCc1ccccc1 | 3.2µM* | 1% | · | -1% | · | ·
CCOC(=O)C1=C([Si](C)(C)C)c2ccccc2N(S(=O)(=O)C(F)(F)F)C1C(=O)OCC (stereo unspecified) | 112% | 14% | 5% | 3% | -13% | ?
O=C(O)CCCN1C(=O)/C(=C\c2ccco2)SC1=S | 43% | -6% | ? | -7% | -29% | 22µM*
C=C(C)C(=O)c1cccs1 | 4% | 12% | -3% | -3% | -8% | -3%
CN(C)/N=C/C=C1\CCC/C(=C\c2ccc(F)c(F)c2)C1=O | 31% | 0% | 1% | -2% | -11% | 2%
N=C1CCC(=N)c2c1c(O)c1ccccc1c2O | 8% | 32µM* | 25µM* | 45µM*[fluorescent] | ? | 13µM*
C=CCc1cccc(CNc2nc3ccccc3n2CCC)c1O | 6% | 3% | 13% | -5% | 14µM*[quencher] | -16%
O=[N+]([O-])/C(C(Cl)=C(Cl)Cl)=C(\Sc1ccccc1)N1CCCCC1 | 4% | 5% | ? | -1% | -25% | 25µM*
C/C(=N/O)c1ccc2cc(Br)c3ccccc3c2c1 | 2%[14.2 µM] | · | · | · | · | ·
CCN1CCN(Cc2ccc(NC(=O)c3cc(NC(=O)c4ccc5n[nH]nc5c4)cc(OC)c3)cc2C(F)(F)F)CC1 | 5% | 4% | ? | -2% | -29% | 11%
Cc1[nH]c2ccccc2c1/C=N/Nc1nc(N2CCCCC2)nc(N2CCCCC2)n1 | 3% | 4% | ? | -3% | 10µM*[quencher] | ?
SMILES | RGS12 GoLoco inh | TRb-SRC2 inh | Tau fibril FP | TR SRC2 fluor cs | Tau fluor cs | Tau fibril ThT
Cc1ccc(C(c2ccccc2)c2c(C)[nH]c3ccccc23)s1 (stereo unspecified) | · | 7% | 2% | 5% | -13% | -13%
Cc1ccc(-n2nnnc2SC(C(=O)c2c[nH]c3ccccc23)c2ccccc2)cc1 (stereo unspecified) | 1% | 6% | 11µM* | -13% | ? | 17%
CN1C(=O)CC2(C=CC(=O)C=C2OC(=O)c2ccccc2)c2ccccc21 (stereo unspecified) | · | 5% | · | -1% | · | ·
N#CC1=C2SCN(Cc3ccco3)CN2C(=O)CC1c1cccc2ccccc12 (stereo unspecified) | -25% | -3% | ? | 2% | -18% | 18µM*
Cc1cc(Br)cc2c1N(Cc1ccccc1OC(C)C)C(=O)C2=O | · | 2% | ? | -3% | ? | 25µM*
Cn1c(=S)c2[nH]c(SCCN3C(=O)c4ccccc4C3=O)nc2n(C)c1=O | 5%[14.2 µM] | · | · | · | · | ·
OC[C@@H]1[C@@H](c2ccccc2)C(c2ccc(F)cc2)=NN1c1ccccc1 | -27%[88.7 µM] | 11% | ? | 1% | 10µM*[quencher] | ?
COc1cc(S(=O)(=O)Nc2ccccc2)ccc1N=Cc1c(C)[nH]n(-c2ccc(C)cc2)c1=O | 1% | 12% | 0% | 6% | ? | ?
CC(C)CC(=O)N=Nc1c(O)[nH]c2ccccc12 | 3% | 0% | -7% | -1% | -6% | -5%
CC(=O)Nc1ccc(S(=O)(=O)Oc2ccc(/C=N/NC(=O)c3ccc(Cl)cc3)cc2)cc1 | 3% | 14% | 13µM* | 3% | ? | ?
O=C1c2ccccc2-c2c1cccc2C(=O)N1CCCCC1 | 9% | 3% | -3% | -2% | -12% | -11%
Cc1c(N=Nc2c(-c3ccc([N+](=O)[O-])cc3)[nH]n(C(N)=S)c2=O)cccc1[N+](=O)[O-] | 12% | -7% | ? | -3% | ? | 8.9µM*
COc1cc(OC)c2c(c1C(CCN1CCCC1)c1ccc(N(C)C)cc1)OC(=O)CC2c1ccc(N(C)C)cc1 (stereo unspecified) | · | -1% | · | -3% | · | ·
CN(C(=O)c1ccoc1)c1ccccc1I | · | 2% | · | -2% | · | ·
O=C(/C=C/c1ccc(Cl)c([N+](=O)[O-])c1)Nc1ccc(NC(=O)c2ccco2)cc1 | 1% | 3% | -13% | -9% | ? | ?
CN(C)c1ccc(N=Cc2nc(-c3ccccc3)oc2OC(=O)c2cccc(Cl)c2)cc1 | 31% | -20% | ? | 1% | ? | 7.9µM*
c1ccc(-n2nnnc2CN2CCOCC2)cc1 | -5% | -22%[53 µM] | 4% | 1585µM*[quencher] | 3% | 4%
COc1cc(O)c2c(=O)cc(-c3ccc(OC)c(-c4c(O)cc(O)c5c(=O)cc(-c6ccc(O)cc6)oc45)c3)oc2c1 | 7% | 18% | ? | -6% | ? | -17%
COc1ccc2[nH]c(C)c(CCNc3ccc(C(F)(F)F)cc3[N+](=O)[O-])c2c1 | 6% | 8% | ? | -1% | 11µM*[quencher] | ?
COC(=O)C1CCC(C(=O)OC)CC1 (stereo unspecified) | · | 2%[201 µM] | · | 3%[201 µM] | · | ·

Assay outcomes: PubChem, National Center for Advancing Translational Sciences (NCATS)
